Results from PubChem BioAssay (NCATS).
Inconclusive results are not listed. Entries that show only a call come without a potency. A number with no mark means an inactive call. Activity calls are given as the source filed them. Calls come from the whole dose curve; as a rule, active = well fitted curve in the direction sought with a large enough effect; inconclusive = small, poorly fitted or top-dose-only effect, or another doubt; inactive = no such curve, though single readings can be large; an effect the other way counts as inactive or inconclusive.

How the values were obtained:
[1] = biological target: Aldehyde dehydrogenase, mitochondrial (Homo sapiens) (UniProt P05091); test: qHTS for Inhibitors of the Aldehyde Dehydrogenase Family (ALDH2) Primary screen (AID 2061308); note: nearly all actives have a fitted effect of over 55% in size
[2] = biological target: Retinaldehyde dehydrogenase 3 (Homo sapiens) (UniProt P47895); test: qHTS for Inhibitors of the Aldehyde Dehydrogenase Family (ALDH1A3) Confirmatory screens (AID 2061311); note: nearly all actives have a fitted effect of over 60% in size; note: potency is the fitted concentration of half-maximal effect
[3] = biological target: Retinal dehydrogenase 2 (Homo sapiens) (UniProt O94788); test: qHTS for Inhibitors of the Aldehyde Dehydrogenase Family (ALDH1A2) Confirmation screens (AID 2061314); note: nearly all actives have a fitted effect of over 65% in size; note: potency is the fitted concentration of half-maximal effect
[4] = biological target: Retinaldehyde dehydrogenase 3 (Homo sapiens) (UniProt P47895); test: qHTS for Inhibitors of the Aldehyde Dehydrogenase Family (ALDH1A3) Primary screen (AID 2061315); note: potency is the fitted concentration of half-maximal effect
[5] = biological target: Aldehyde dehydrogenase 1A1 (Homo sapiens) (UniProt P00352); test: qHTS for Inhibitors of the Aldehyde Dehydrogenase Family (ALDH1A1) Confirmatory screens (AID 2061316); note: nearly all actives have a fitted effect of over 65% in size; note: potency is the fitted concentration of half-maximal effect

| Compound | Potency [1] | Potency [2] | Potency [3] | Potency [4] | Potency [5] | activity change, negative = inhibition [1] | activity change, negative = inhibition [4] |
| --- | --- | --- | --- | --- | --- | --- | --- |
| Cc1ccnc(NC(=S)N2CCN(c3ccc(Br)cc3)CC2)c1 | inactive |  |  |  |  |  |  |
| Cc1ccc(S(=O)(=O)Nc2cnccc2C(=O)Nc2ccc(N3CCOCC3)cc2)cc1 | inactive | 4 µM (active) | 6.34 µM (active) |  |  |  |  |
| O=C(O)c1cccc(-c2noc(-c3ccc(C(F)(F)F)cc3)n2)c1 | inactive |  |  |  |  |  |  |
| N#Cc1ccc(-c2nc3ccccc3s2)cc1 | inactive |  |  |  |  |  |  |
| Cn1cc(CCn2cnc(-c3cnn(C)c3)c2-c2ccc(C#N)cc2)cn1 | inactive |  |  |  |  |  |  |
| CC(=O)NC(c1cc(Cl)c2ccccc2c1O)C(C)C (stereo unspecified) | inactive | 8.96 µM (active) | 20.1 µM (active) |  |  |  |  |
| COc1cc(O)ccc1OCCNCC(O)COc1cccc2[nH]c3ccccc3c12 (stereo unspecified) | inactive | 12.7 µM (active) |  | 3.16 µM (active) |  |  |  |
| O=C(O)c1ccc(O)c2ncc(NC3CCNC3)cc12 (stereo unspecified) | inactive | inactive | 3.57 µM (active) | inactive | inactive |  |  |
| CC(=O)NC(c1cccs1)c1cc(Br)c2cccnc2c1O (stereo unspecified) | inactive | 10.1 µM (active) |  | inactive |  |  |  |
| Cc1ccc(NS(=O)(=O)c2cc3c(cc2N2CCC2)NC(=O)CC3)cc1C | inactive | inactive | 22.5 µM (active) | inactive | 11.3 µM (active) |  |  |
| N#CN1CCC(NS(=O)(=O)c2ccc(C(F)(F)F)cc2)CC1 | inactive | inactive | 12.7 µM (active) | inactive | inactive |  |  |
| CNS(=O)(=O)c1ccc(Cc2c(-c3cccc(-c4ccccc4)c3)[nH]n(-c3nc(C(=O)O)cs3)c2=O)cc1 | inactive | 4 µM (active) |  | inactive |  |  |  |
| Nc1cccc(CNc2ccc(S(=O)(=O)Nc3nccs3)cc2)c1O |  | 10.1 µM (active) | inactive |  | 11.3 µM (active) | 2.56% [at 11.2 µM] | -14.8% [at 11.2 µM] |
| C=CCNc1nnc(-c2cccc3ccccc23)o1 | inactive | 10.1 µM (active) | 8.96 µM (active) |  | 7.98 µM (active) |  |  |
| CCN(CC)C(=O)CC(c1ccc2c(c1)OCO2)c1c(O)cc(OC)cc1OC (stereo unspecified) | inactive | inactive | inactive | inactive |  |  |  |
| Oc1cccc2cc(NCc3ccccc3F)cnc12 | inactive | 7.12 µM (active) | 15.9 µM (active) | inactive |  |  |  |
| Cc1ccc2nc3sc(C(=O)N4CCOCC4)cc3cc2c1 | inactive | 25.2 µM (active) |  | inactive |  |  |  |
| COc1ccc(CNc2ccc(S(=O)(=O)Nc3nccs3)cc2)cc1O | inactive | 5.65 µM (active) | 6.34 µM (active) | inactive | 7.12 µM (active) |  |  |
| COc1ccc(NC(=O)Nc2ccc(-c3nc4ccccc4[nH]3)cc2)cc1OC | inactive | inactive |  | inactive |  |  |  |
| CN(C)c1cccc(-c2cnc(N3CCC(C(N)=O)CC3)nc2)c1 | inactive | 22.5 µM (active) | 12.7 µM (active) |  | 11.3 µM (active) |  |  |
| CC(C)(C)OC(=O)N[C@@H](Cc1ccc(O[S+](=O)([O-])c2cccnc2)cc1)C(=O)N1CCN(c2ccccc2)CC1 | inactive | 28.3 µM (active) | 15.9 µM (active) | inactive |  |  |  |
| C/C=C/c1ccc2oc(-c3ccc(O)c(OC)c3)c(C)c2c1 | inactive | 1.01 µM (active) | 25.1 µM (active) |  | 17.9 µM (active) |  |  |
| CC(C)(C)OC(=O)N1CCN(c2ccc(NCc3occc3-c3ccc(C#N)cc3)cc2)CC1 | inactive | 20.1 µM (active) | 12.7 µM (active) |  | 11.3 µM (active) |  |  |
| NNc1ccc(NC(=O)c2cccs2)cn1 | inactive | 11.3 µM (active) |  | inactive |  |  |  |
| CCC(=O)NC(c1ccco1)c1cc(Br)c2cccnc2c1O (stereo unspecified) | inactive | 12.7 µM (active) | 11.3 µM (active) | inactive |  |  |  |
| COc1ccc(Nc2cc(O)c3ncccc3c2)cc1 | inactive | 0.0357 µM (active) | inactive |  | inactive |  |  |
| Oc1cc(NCc2ccc(F)cc2)cc2cccnc12 | inactive | 1.59 µM (active) | inactive |  | 7.12 µM (active) |  |  |
| CN1CCN(c2ccc(NC(=O)c3cccs3)cn2)CC1 | inactive | 22.5 µM (active) | 12.7 µM (active) | inactive |  |  |  |
| O=C(C(NS(=O)(=O)c1ccc2[nH]c(=O)ccc2c1)c1cccc(C(F)(F)F)c1)N(Cc1ccco1)Cc1cccs1 (stereo unspecified) | inactive | 25.2 µM (active) | 12.7 µM (active) | inactive | inactive |  |  |
| CC(=O)N1CCN(c2ccc(NCc3cccc(C)c3)cc2)CC1 | inactive | 20.1 µM (active) | 12.7 µM (active) |  | 12.7 µM (active) |  |  |
